In PubChem BioAssay (NCATS):
Inconclusive results are not listed. Where a call stands in place of a potency, no number is given. Active and inactive are the calls of the source. Calls follow the shape of the dose curve; as a rule, active = well fitted inhibition curve with a large enough effect; inconclusive = small, poorly fitted or top-dose-only effect; inactive = no such curve, though single readings can be large or run the other way.

The molecules below were run on Zika virus NS2B-NS3 protease (unlinked complex) (assay: Primary screen GU Rhodamine qHTS for Zika virus inhibitors: Unlinked NS2B-NS3 protease assay (AID 1347159; also: nearly all actives have a fitted effect of over 60% in size)). Settings: Recombinant ZIKV NS2B-NS3 protease, Rhodamine110 substrate fluorescence; series mostly up to 107 µM.
Method in brief: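 In dose–response format, inhibition of unlinked protease (25 nM) was measured with 1.5 microM bis-peptide Rhodamine110 substrate. Aprotinin served as the intraplate control.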

| SMILES | Potency |
| --- | --- |
| CCOC(=O)N1CCC(CN(Cc2ccc(Cl)cc2)Cc2ccc([N+](=O)[O-])s2)C1 (configuration not stated) | inactive |
| Cc1cc(-c2nc3cc(F)ccc3s2)ccc1NC(=O)[C@@H](N)CCCCN | inactive |
| C=C1C(=O)OC2/C=C(\C)CC3C=C(CC/C=C(\C)CCC12)C(=O)O3 (configuration not stated) | inactive |
| O=C(c1ccccc1)c1c(O)cc(O)cc1O[C@@H]1O[C@H](CO)[C@@H](O)[C@H](O)[C@H]1O | inactive |
| Cc1ccccc1CN1CCn2c1nc1c(c2=O)CN(Cc2ccccc2)CC1 | inactive |
| CC(=O)c1ccc2c(c1)[C@H](NC(=O)c1ccc(F)c(Cl)c1)[C@H](O)C(C)(C)O2 | inactive |
| O=C(Nc1ccc(Cl)cc1)C1CCCN(C(=O)c2cccc(-c3ccco3)c2)C1 (configuration not stated) | inactive |
| CN(C)CCN(Cc1ccccc1)C(=O)c1cc(-c2ccc(F)cc2)n2nc(C(C)(C)C)cc2n1 | inactive |
| CC[C@@H](C)[C@@H]1OC2(C=C[C@H]1C)C[C@@H]1C[C@H](C/C=C(\C)[C@H](O[C@H]3C[C@H](OC)[C@H](O[C@H]4C[C@H](OC)[C@H](NC(C)=O)[C@H](C)O4)[C@H](C)O3)[C@H](C)/C=C/C=C3\CO[C@H]4[C@H](O)C(C)=C[C@@H](C(=O)O1)[C@@]34O)O2 (some centres not stated) | inactive |
| C=C1C(=O)O[C@@H]2C[C@H](C)[C@@H]3CC(=O)C(C)=C3C[C@H]12 | inactive |
| CCn1c(N)c(C(=O)NC)c(=O)c2ccc(C#CC(C)(O)COC)nc21 (configuration not stated) | inactive |
| CN(C)C(=O)C(=O)c1cn(C)c2cc(Cl)c(C(=O)N3CCC(Cc4ccc(F)cc4)CC3)cc12 | inactive |
